# Experimental data taken from PubChem BioAssay (NCATS).
# Results filed as inconclusive are left out. Entries that show only a call come without a potency. Calls of active or inactive are those of the source. Unless noted, calls follow the shape of the dose curve; as a rule, active = well fitted curve in the direction sought with a large enough effect; inconclusive = small, poorly fitted or top-dose-only effect, or another doubt; inactive = no such curve, though single readings can be large; an effect the other way counts as inactive or inconclusive.
# Experiments:
# [1] = molecular target: Cytochrome P450 1A2 (Homo sapiens) (UniProt P05177); assay: qHTS for inhibitors of CYPIA2 against the NCATS DSHEA and TCM libraries (AID 1919976);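 also: light from luciferin formed by CYP1A2 from a pro-luciferin substrate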
# Chain of Cytochrome P450 1A2 (Homo sapiens) (P05177 whole entry, looked up): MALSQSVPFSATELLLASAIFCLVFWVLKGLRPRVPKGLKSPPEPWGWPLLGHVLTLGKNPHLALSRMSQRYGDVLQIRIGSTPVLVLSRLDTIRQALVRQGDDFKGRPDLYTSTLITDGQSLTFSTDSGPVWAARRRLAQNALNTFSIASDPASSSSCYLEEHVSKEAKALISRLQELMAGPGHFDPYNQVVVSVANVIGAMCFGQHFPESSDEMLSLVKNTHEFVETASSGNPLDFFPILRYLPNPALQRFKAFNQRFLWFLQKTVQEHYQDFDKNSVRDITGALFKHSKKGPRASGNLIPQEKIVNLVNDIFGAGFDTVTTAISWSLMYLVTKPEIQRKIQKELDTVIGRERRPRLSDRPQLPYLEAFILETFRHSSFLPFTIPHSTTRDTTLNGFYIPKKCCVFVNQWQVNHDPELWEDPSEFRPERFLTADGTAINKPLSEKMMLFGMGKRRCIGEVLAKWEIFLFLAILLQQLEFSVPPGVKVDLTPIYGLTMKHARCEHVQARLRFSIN
# Summary of the method: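 In this quantitative HTS, inhibition of recombinant human CYP1A2 was measured as loss of luciferin-derived luminescence. Turnover ran 30-45 min at RT after NADPH regeneration solution was added.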
# [2] = qHTS profiling for inhibitors of Plasmodium falciparum proliferation (AID 504749); also: nearly all actives have a fitted effect of over 60% in size; conditions: P. falciparum in erythrocytes, SYBR Green DNA, 72 h
# Summary of the method: (§1)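 Readout was DNA-dye fluorescence from lysed cultures, ex 485/em 535 nm. Parasitized red cells had grown 72 h with compound; data scaled between 0.29 uM artemisinin and DMSO wells and corrected using vehicle-only plates.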
# 3D7 = assay: as above; conditions: P. falciparum in erythrocytes, SYBR Green DNA, 72 h; series mostly up to 28.7 µM
# Summary of the method: as §1
# 7G8 = assay: as above; conditions: P. falciparum in erythrocytes, SYBR Green DNA, 72 h; series mostly up to 28.7 µM
# Summary of the method: as §1
# AA1029 = assay: as above; conditions: P. falciparum in erythrocytes, SYBR Green DNA, 72 h; series mostly up to 28.7 µM
# Summary of the method: as §1
# [3] = molecular target: Glutathione peroxidase 1 (Homo sapiens) (UniProt P07203); assay: Primary qHTS Assay for Inhibitors of Recombinant Selenoprotein Glutathione Peroxidase 1 (GPX1) (AID 1845191); also: nearly all actives have a fitted effect of over 65% in size
# Chain of Glutathione peroxidase 1 (Homo sapiens) (P07203 whole entry, looked up): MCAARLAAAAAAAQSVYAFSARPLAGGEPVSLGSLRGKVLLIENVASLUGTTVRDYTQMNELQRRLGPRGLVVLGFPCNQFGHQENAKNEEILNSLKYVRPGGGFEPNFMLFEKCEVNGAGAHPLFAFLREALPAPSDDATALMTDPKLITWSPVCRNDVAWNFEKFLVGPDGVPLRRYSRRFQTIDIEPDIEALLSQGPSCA
# Summary of the method: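 GR-coupled assay: compounds preincubated 30 min at room temperature with GPX1, then reaction started with CHP; final 10 nM GPX1, 1 mM GSH, 0.5 mM CHP, 0.5 mM NADPH, 100 nM GR, 0.01% BSA, pH 7.5 Tris buffer. NADPH fluorescence (340/450 nm) read at 0 and 15 min.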
# [4] = molecular target: Phospholipid hydroperoxide glutathione peroxidase GPX4 (Homo sapiens) (UniProt P36969); assay: Primary qHTS Assay for Inhibitors of Recombinant Selenoprotein Glutathione Peroxidase 4 (GPX4) (AID 1845192); also: nearly all actives have a fitted effect of over 65% in size
# Chain of Phospholipid hydroperoxide glutathione peroxidase GPX4 (Homo sapiens) (P36969 whole entry, looked up): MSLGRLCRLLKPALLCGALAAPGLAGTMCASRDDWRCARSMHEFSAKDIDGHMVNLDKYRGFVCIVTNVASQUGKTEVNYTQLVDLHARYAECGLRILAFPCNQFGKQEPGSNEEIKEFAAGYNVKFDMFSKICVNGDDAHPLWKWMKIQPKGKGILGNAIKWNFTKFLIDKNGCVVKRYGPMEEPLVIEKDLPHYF
# Summary of the method: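 GR-coupled assay: recombinant GPX4 preincubated 30 min with compound at room temperature; final 200 nM GPX4, 1 mM GSH, 0.5 mM cumene hydroperoxide, 0.5 mM NADPH, 100 nM GR, 0.01% BSA, pH 7.5 Tris. NADPH fluorescence (340/450 nm) read at 0 and 15 min.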
# [5] = qHTS drug screen for cell cycle checkpoint inhibitors in PARPi-resistant BRCA-mutant ovarian cancer cell lines. (AID 1963452; calls by dose curve); conditions: PEO1/OlaR viability, CellTiter-Glo luminescence, 96 h, stronger effect = lower value
# Summary of the method: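 PEO1, PEO4 and PEO1/OlaR ovarian cancer cells, 600 per well, exposed 96 h at 37C to a dilution series. Viability read by CellTiter-Glo luminescence, normalized to DMSO and empty wells; activity summarized as Z-AUC.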
# [6] = at 28.7 µM (top of the series), parasite line A
# [7] = at 28.7 µM (top of the series), parasite line B
# [8] = measured here: PEO1 parental Z-AUC
# [9] = at 12.8 µM (top of the series), parasite line A
# [10] = at 12.8 µM (top of the series), parasite line B
structure (smiles),measurement,setting,value
CC(C)=CCC[C@@](C)(O)[C@H]1CC=C(C)CC1,outcome,[1],inactive
NC(=O)NC1NC(=O)NC1=O (configuration not stated),outcome,[1],inactive
Cc1ccc(C(C)C)c(O)c1,"activity, negative = inhibition",[2]; [6],4.16% (inactive)
same,"activity, negative = inhibition",[2]; [7],-10.5% (inactive)
same,Potency,3D7,inactive
same,Potency,7G8,inactive
same,Potency,AA1029,inactive
O=C(CCBr)N1CCN(C(=O)CCBr)CC1,Potency,[3],inactive
same,Potency,[4],inactive
same,"activity, negative = inhibition",[2]; [6],10% (inactive)
same,"activity, negative = inhibition",[2]; [7],-0.0848% (inactive)
same,Potency,3D7,inactive
same,Potency,7G8,inactive
same,Potency,AA1029,inactive
CCCCCOC(=O)Nc1nc(=O)n([C@@H]2O[C@H](C)[C@@H](O)[C@H]2O)cc1F,Potency,[3],inactive
same,Potency,[4],inactive
same,Z-AUC,[5],-0.294 (inactive)
same,Z-AUC,[5]; [8],-0.525
same,Z-AUC,[5]; measured here: PEO4 Z-AUC,-0.448
OCCN1C[C@H](O)[C@@H](O)[C@H](O)[C@H]1CO,Potency,[3],inactive
same,Potency,[4],inactive
same,Z-AUC,[5],0.928 (inactive)
same,Z-AUC,[5]; [8],0.927
same,Z-AUC,[5]; measured here: PEO4 Z-AUC,1.11
NS(=O)(=O)c1cc2c(cc1C(F)(F)F)NCNS2(=O)=O,Potency,[3],inactive
same,Potency,[4],inactive
same,"activity, negative = inhibition",[2]; [9],2.71% (inactive)
same,"activity, negative = inhibition",[2]; [10],5.88% (inactive)
same,Potency,3D7,inactive
same,Potency,7G8,inactive
same,Potency,AA1029,inactive
C[C@]1(Cn2ccnn2)[C@H](C(=O)O)N2C(=O)C[C@H]2S1(=O)=O,Potency,[3],inactive
same,Potency,[4],inactive
Cc1onc(-c2ccccc2)c1-c1ccc(S(N)(=O)=O)cc1,Potency,[3],inactive
same,Potency,[4],inactive
same,Z-AUC,[5],-1 (inactive)
same,Z-AUC,[5]; [8],-0.334
same,Z-AUC,[5]; measured here: PEO4 Z-AUC,0.0747
same,"activity, negative = inhibition",[2]; [6],-24.3% (inactive)
same,Potency,3D7,inactive
same,Potency,7G8,inactive
same,Potency,AA1029,inactive
CC(=O)N[C@H]1[C@H]([C@H](O)[C@H](O)CO)OC(C(=O)O)=C[C@@H]1N=C(N)N,Potency,[3],inactive
same,Potency,[4],inactive
COc1ccccc1OC(=O)Oc1ccccc1OC,Potency,[3],inactive
same,Potency,[4],inactive
same,"activity, negative = inhibition",[2]; [6],-1.25% (inactive)
same,"activity, negative = inhibition",[2]; [7],5.57% (inactive)
same,Potency,3D7,inactive
same,Potency,7G8,inactive
same,Potency,AA1029,inactive
O[C@@H]1CO[C@H]2[C@@H]1OC[C@@H]2O,Potency,[3],inactive
same,Potency,[4],inactive
same,"activity, negative = inhibition",[2]; [6],8.49% (inactive)
same,"activity, negative = inhibition",[2]; [7],1.12% (inactive)
same,Potency,3D7,inactive
same,Potency,7G8,inactive
same,Potency,AA1029,inactive
CC(CN(C)C)C(C)(O)Cc1ccc(Cl)cc1 (configuration not stated),Potency,[3],inactive
same,Potency,[4],inactive
same,"activity, negative = inhibition",[2]; [6],6.13% (inactive)
same,"activity, negative = inhibition",[2]; [7],10.7% (inactive)
same,Potency,3D7,inactive
CCN(CC)C(=O)c1cccc(C)c1,Potency,[3],inactive
same,Potency,[4],inactive
same,"activity, negative = inhibition",[2]; [6],7.82% (inactive)
same,"activity, negative = inhibition",[2]; [7],6.22% (inactive)
same,Potency,3D7,inactive
same,Potency,7G8,inactive
same,Potency,AA1029,inactive
CC(=O)Nc1ccc(C(=O)O)cc1,Potency,[3],inactive
same,Potency,[4],inactive
same,"activity, negative = inhibition",[2]; [6],7.84% (inactive)
same,"activity, negative = inhibition",[2]; [7],3.26% (inactive)
same,Potency,3D7,inactive
same,Potency,7G8,inactive
same,Potency,AA1029,inactive
CCCCOC(=O)c1ccc(N)cc1,Potency,[3],inactive
same,Potency,[4],inactive
same,"activity, negative = inhibition",[2]; [6],5.58% (inactive)
same,"activity, negative = inhibition",[2]; [7],10.8% (inactive)
same,Potency,3D7,inactive
same,Potency,7G8,inactive
same,Potency,AA1029,inactive
Cc1ccsc1C(=CCCN1CCC[C@@H](C(=O)O)C1)c1sccc1C,Potency,[3],inactive
same,Potency,[4],inactive
same,Z-AUC,[5],-0.0792 (inactive)
same,Z-AUC,[5]; [8],0.789
same,Z-AUC,[5]; measured here: PEO4 Z-AUC,0.901
same,"activity, negative = inhibition",[2]; [6],0.673% (inactive)
same,"activity, negative = inhibition",[2]; [7],3.18% (inactive)
same,Potency,3D7,inactive
same,Potency,7G8,inactive
same,Potency,AA1029,inactive
CCCCCCCC(=O)OCC(O)CO (configuration not stated),Potency,[3],inactive
same,Potency,[4],inactive
same,"activity, negative = inhibition",[2]; [6],0.997% (inactive)
same,"activity, negative = inhibition",[2]; [7],-8.07% (inactive)
same,Potency,3D7,inactive
same,Potency,7G8,inactive
same,Potency,AA1029,inactive
COc1ccc(NS(=O)(=O)c2ccc(N)cc2)nn1,Potency,[3],inactive
same,Potency,[4],inactive
same,"activity, negative = inhibition",[2]; [9],2.8% (inactive)
same,"activity, negative = inhibition",[2]; [10],13.5% (inactive)
same,Potency,3D7,inactive
same,Potency,7G8,inactive
same,Potency,AA1029,inactive
COC(=O)c1ccc(O)cc1,Potency,[3],inactive
same,Potency,[4],inactive
same,"activity, negative = inhibition",[2]; [6],3.79% (inactive)
same,"activity, negative = inhibition",[2]; [7],9.44% (inactive)
same,Potency,3D7,inactive
same,Potency,7G8,inactive
same,Potency,AA1029,inactive
CN(C(=O)c1c(O)c2ccccc2n(C)c1=O)c1ccccc1,Potency,[3],inactive
same,Potency,[4],inactive
same,Z-AUC,[5],0.957 (inactive)
same,Z-AUC,[5]; [8],0.533
same,Z-AUC,[5]; measured here: PEO4 Z-AUC,0.496
same,"activity, negative = inhibition",[2]; [6],16.3% (inactive)
same,"activity, negative = inhibition",[2]; [7],2.94% (inactive)
same,Potency,3D7,inactive
same,Potency,AA1029,inactive
C/C=C/C(=O)N(CC)c1ccccc1C,Potency,[3],inactive
same,Potency,[4],inactive
same,Z-AUC,[5],0.904 (inactive)
same,Z-AUC,[5]; [8],0.852
same,Z-AUC,[5]; measured here: PEO4 Z-AUC,0.821
COC(=O)c1cccnc1,Potency,[3],inactive
same,Potency,[4],inactive
same,"activity, negative = inhibition",[2]; [6],7.8% (inactive)
same,"activity, negative = inhibition",[2]; [7],16.6% (inactive)
same,Potency,3D7,inactive
same,Potency,7G8,inactive
same,Potency,AA1029,inactive
CC(=O)NCc1c(I)c(NC(C)=O)c(I)c(C(=O)O)c1I,Potency,[3],inactive
same,Potency,[4],inactive
same,"activity, negative = inhibition",[2]; [6],10.9% (inactive)
same,"activity, negative = inhibition",[2]; [7],6.96% (inactive)
same,Potency,3D7,inactive
same,Potency,7G8,inactive
same,Potency,AA1029,inactive
OC[C@@H](O)[C@@H](O)[C@H](O)[C@H](O)CO,Potency,[3],inactive
same,Potency,[4],inactive
same,Z-AUC,[5],-0.605 (inactive)
same,Z-AUC,[5]; [8],-0.476
same,Z-AUC,[5]; measured here: PEO4 Z-AUC,-0.786
same,"activity, negative = inhibition",[2]; [6],7.85% (inactive)
same,"activity, negative = inhibition",[2]; [7],7.16% (inactive)
same,Potency,3D7,inactive
same,Potency,7G8,inactive
same,Potency,AA1029,inactive
C[C@@H]1O[C@@H](OC[C@H]2O[C@@H](Oc3c(-c4ccc(O)c(O)c4)oc4cc(O)cc(O)c4c3=O)[C@H](O)[C@@H](O)[C@@H]2O)[C@H](O)[C@H](O)[C@H]1O,Potency,[3],inactive
same,Potency,[4],inactive
same,"activity, negative = inhibition",[2]; [6],3.3% (inactive)
same,"activity, negative = inhibition",[2]; [7],8.33% (inactive)
same,Potency,3D7,inactive
same,Potency,7G8,inactive
same,Potency,AA1029,inactive
O=C(O)/C=C/c1ccc(Cn2ccnc2)cc1,Potency,[3],inactive
same,Potency,[4],inactive
same,Z-AUC,[5],1.62 (inactive)
same,Z-AUC,[5]; [8],1.73
same,Z-AUC,[5]; measured here: PEO4 Z-AUC,2.28
CC(=O)[C@@]1(O)CC[C@H]2[C@@H]3C[C@H](C)C4=CC(=O)C=C[C@]4(C)[C@@]3(F)[C@@H](O)C[C@@]21C,Potency,[3],inactive
same,Potency,[4],inactive
